The whole screen tested about 63,000 compounds, of which about 1,100 (1.7%) were called active. For the sample, actives were picked, then their nearest neighbours and some compounds at random. Potency and affinity values are given separately. A number with no mark means an inactive call.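 How the source made its calls: active means compounds whose percent cytotoxicity in the single-dose primary screen, scaled between solvent and toxic-drug controls, exceeds 50; inactive means the rest.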

This assay in a line: cytotoxicity in KRAS-transformed pancreatic duct cells, primary screen, cell-based, fluorescence, HTS (AID 431).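 Further: 0% = DMSO solvent wells and 100% = doxorubicin-treated wells.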 The following applies: HPDE-C7K KRASV12 cells, Alamar Blue viability, 48 h; at 10 µM; stronger effect = higher value.
Consider `O=C(C1CCN(S(=O)(=O)c2cccnc2)CC1)N1CCN(C2CCCC2)CC1`, for which the cytotoxicity is -8.1%.
The same measure for `Cn1c(NCCO)nc2c(c1=O)C1(CCCCC1)Cc1ccccc1-2`: 10.5%; for `Nc1nc(SCC(=O)N2CCCc3ccccc32)[nH]c(=O)c1-c1ccccc1`: 2.5%; for `CCOC(=O)CSc1nc2ccsc2c(=O)n1C1CCN(C(=O)OCC)CC1`: 8%.
For the compound `Cc1cccc(NC(=O)CSc2nnc(-c3ccccc3)n2N)c1C`, the cytotoxicity is -15%.
The same measure for `CC(O)CCc1nc2ccc(C(=O)O)cc2[nH]1` (configuration not stated): -5.2%; for `O=C(CNC(=O)c1ccco1)OCc1ccc(Cl)cc1`: -3%.
Then `COc1ccc(-c2c(C)nn3c(N4CCN(Cc5ccccc5)CC4)cc(C)nc23)cc1OC`, with -4%.
Then `CCOc1ccc(-c2nnc3n2N=C(c2ccc(OC)cc2)CS3)cc1`, with -5%; and `NC(=O)c1ccccc1NC(=O)CCc1ccccc1`, with 3.2%; and `CCOc1cc(C(=O)N(C)c2ccccc2)cc(OCC)c1OCC`, with 4.9%.
Take `COc1ccc(Cl)cc1NC(=O)CN(C(=O)c1ccco1)C1CCCCC1`: the cytotoxicity is 4.7%.
The same measure for `Cc1cc(NC(=O)CN2CCN(c3ncccn3)CC2)no1`: -2.6%.
With `COc1ccc(NC(=O)C2CCCN(S(=O)(=O)c3cnc[nH]3)C2)cc1` (configuration not stated), the cytotoxicity was -5.3%.
Then `O=C(Nc1ncc(Br)s1)C1CCCN1S(=O)(=O)c1cccc2cccnc12` (configuration not stated), with -12.6%; and `Cc1c(C(=O)OC2CCC(C)CC2)[nH]c2c1C(=O)CCC2` (configuration not stated), with 0.1%.
Then `Cc1ccc(Cl)cc1N(CC(=O)NC1CCCCC1)S(C)(=O)=O`, with -5.9%; and `CCOC(=O)C(Cc1ccccc1)C(=O)Nc1nccs1` (configuration not stated), with 15.3%.
Take `CC1CCc2nc(NC(=O)c3ccco3)sc2C1` (configuration not stated): the cytotoxicity was -5.4%.
As for `O=C(CN1C(=O)c2ccccc2S1(=O)=O)NC1CCCCCC1`, the cytotoxicity was 1.2%.
In the case of `Cn1c(=O)c2c(SCC(=O)N3CCC(Cc4ccccc4)CC3)nc(C3CC3)nc2n(C)c1=O`, the cytotoxicity is 4%.
Take `COC(=O)/C(=C1/Oc2cc(C)oc(=O)c2S1)C(F)(F)F`: the cytotoxicity is 70.4% (active).
The same measure for `O=C(Nc1c(C(=O)N2CCCCC2)cnn1-c1ccccc1)c1ccco1`: -3.5%.
Then `Cc1ccccc1OCC(O)Cn1c(N2CCN(c3ccccc3)CC2)nc2c1c(=O)[nH]c(=O)n2C` (configuration not stated), with 78.8% (active).
For `COc1ccc(N(C(=O)c2cccc(OC)c2OC)C2C=CS(=O)(=O)C2)cc1` (configuration not stated), the cytotoxicity was -2.9%.
Then `N#Cc1nc(COc2ccc(-c3ccccc3)cc2)oc1NCCCN1CCOCC1`, with 50.8% (active).
The same measure for `CCC(C)[C@@H](C(=O)Nc1ccc(OC)c(OC)c1)N1Cc2ccccc2C1=O` (some centres not stated): -0.4%; for `COC(=O)C1=C(C)N(C)C(C)=C(C(=O)OC)C1c1ccncc1`: -1%; for `Cc1ccc(Nc2cccccc2=O)cc1`: -1.6%.
For `Cc1nnc(SCC(=O)NCc2cccs2)n1-c1ccccc1`, the cytotoxicity is -5.1%.
Then `Cc1ccc(C2C(C#N)=C(N)Oc3nc(-c4ccccc4)[nH]c32)o1` (configuration not stated), with 0.6%.
Then `Cc1cccn2c(=O)c3cc(C(=O)N4CCc5ccccc54)n(C)c3nc12`, with 1.3%; and `Cc1onc(-c2ccccc2Cl)c1C(N)=O`, with 8%.
For `CCn1cc(C(=O)NCCc2ccccc2)c(=O)c2cc(F)c(N3CCN(C)CC3)cc21`, the cytotoxicity was 50.5% (active).
Then `Cc1cc(N2C(=O)C(=O)/C(=C(/O)c3ccccc3)C2c2cccc(Br)c2)no1` (configuration not stated), with 0.9%.
The same measure for `COc1ccc(OC)c2sc(N3CCN(c4ccccc4)CC3)nc12`: 15.9%.
In the case of `CC1CC(C)CN(C(=O)Cn2c(=O)n(CCCCC(=O)NC3CCCC3)c(=O)c3ccccc32)C1` (configuration not stated), the cytotoxicity is -3.9%.
The same measure for `COc1cc(OC)cc(C(=O)Nc2ccc(-c3nc4ccccc4o3)cc2)c1`: 73.9% (active); for `OCCN1CCN(c2nc(-c3ccccc3)c3cc(Cl)ccc3n2)CC1`: 130% (active); for `Cn1c2c(c(=O)n(C)c1=O)CN(Cc1ccc3c(c1)OCO3)CN2`: 4.8%.
Then `O=C(Cn1cc2c(n1)CCCCC2)N1CCCCC1`, with 5.5%; and `Cc1cc(C)cc(NC(=O)Cn2ncn3c(cc4ccccc43)c2=O)c1`, with -13.3%; and `COc1ccc(-c2cc(=O)n(-c3nc4ccccc4[nH]3)[nH]2)cc1`, with 10.5%.
Then `CCOc1ccc(-n2c(=O)cc(N3CCN(c4ccccc4)CC3)[nH]c2=O)cc1`, with 7.9%.
Consider `CCCCn1c(SCC(=O)OCC)nc2c1c(=O)[nH]c(=O)n2C`, for which the cytotoxicity was 2.4%.
With `CCCn1nnnc1SCC(=O)c1ccc(NC(C)=O)cc1`, the cytotoxicity was -3.8%.
Then `CC(=O)Nc1cc2c(cc1C(=O)c1ccc(C)cc1)OCCO2`, with 0.7%; and `CC(=O)OCCOc1nc(N(C)C)nc(N(C)C)n1`, with -13.1%.
The same measure for `Cc1cc(C)nc(SCC(=O)c2ccc(O)cc2O)n1`: -9.3%; for `Cn1c(N2CCN(c3ccccn3)CC2)nc2c1c(=O)n(Cc1ccc(Cl)cc1)c(=O)n2C`: 70% (active); for `COCCOC(=O)C1=C(C)NC2=C(C(=O)CCC2)C1c1ccc(N(C)C)cc1` (configuration not stated): 3%.
For the compound `COc1ccc(-c2noc(C3CCCN(C(=O)c4cccs4)C3)n2)cc1` (configuration not stated), the cytotoxicity is -10.3%.
Then `CCN(C(C)=O)c1nnc(CSc2nc3ccccc3s2)s1`, with 23.5%; and `O=C(Nc1nc(-c2ccco2)cs1)c1ccccc1`, with 20.8%.
Then `CC1CCc2nc(NC(=O)Cc3cccs3)sc2C1` (configuration not stated), with -16%; and `O=C(Nc1ccc2oc(-c3ccccc3)nc2c1)c1ccc2c(c1)OCCO2`, with 37%.
As for `Cc1cc(O)cc(=O)n1Cc1ccco1`, the cytotoxicity was -8.3%.
The same measure for `COc1ccccc1N1CCN(CC(O)COc2cccc3ccccc23)CC1` (configuration not stated): 51.3% (active); for `Cc1csc(NC(=O)c2c(O)c3cccc4c3n(c2=O)CCC4)n1`: -16.1%; for `O=c1n(Cc2ccccc2Cl)c2sc3c(c2c2ncnn12)CCCC3`: -12.2%.
The same measure for `COc1ccc(C(=O)OC(C)CN2CCOCC2)cc1OC` (configuration not stated): -10%; for `COc1ccc(C(C)=O)c2c(O)cccc12`: 12.2%; for `Cc1cccc(C)c1OCC(=O)Nc1cccc(NC(=O)c2ccco2)c1`: 2.8%.
Take `COc1ccccc1OCc1ccc(C(=O)n2nc(C)c(Cl)c2C)o1`: the cytotoxicity was -1.6%.
Then `CCOC(=O)c1cccc(NC(=O)CSc2nnc(COc3ccccc3)n2CC)c1`, with -20.1%; and `Cc1ccc(C)c(Cn2c(C(C)O)nc3ccccc32)c1` (configuration not stated), with -16.7%.
For `CCOC(=O)N1CCC(NC(=O)c2cc(C(=O)Nc3ccc(OCC)cc3)ccc2CO)CC1`, the cytotoxicity is 1.5%.
